Assay outcomes (PubChem)
HIV Env fusion: inhibitors of HIV Env-mediated cell fusion; inhibition, % at 12.3 µM; HeLa-JRFL Env/CEM21 cell fusion, luciferase; AID 651610; hit rate 1.1% among 360,000;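 active means mean replicate inhibition score of at least 50 and every replicate individually at or above 50; inconclusive means only one of the two criteria met; inactive means mean below 50 and not all replicates reaching 50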;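 further: 0% = plate neutral controls and 100% = maraviroc near 300 nM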
PglD DTNB: inhibitors of Campylobacter jejuni PglD acetyltransferase; purified PglD enzyme, DTNB colorimetric CoA detection; inhibition, % at 12.5 µM; hit rate 0.098% among 360,000; AID 602405; in the data active means inhibition above about 16%, passing the limit was not always enough; inconclusive means no clear call, values can overlap the other calls
ALR inh: human ALR oxidase inhibition via reduced H2O2. P55789. purified ALR, DTT oxidation, H2O2 HRP-luminol luminescence. inhibition, % (no concentration beside the values). hit rate 3.8% among 290,000;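 active means mean replicate inhibition above about 79%, with every replicate also reaching it, limit read from the data; inconclusive means only one of the two criteria met; inactive means mean below limit and not every replicate reaching it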
NSD2 HMT inh: blocks human histone methyltransferase NSD2 | O96028 | NSD2 peptide methylation, AlphaScreen, 120 min | inhibition, % at 12.5 µM | hit rate 0.54% among 310,000 | AID 743445; in the data active means inhibition above about 50%
Target sequence (O96028 whole entry, looked up): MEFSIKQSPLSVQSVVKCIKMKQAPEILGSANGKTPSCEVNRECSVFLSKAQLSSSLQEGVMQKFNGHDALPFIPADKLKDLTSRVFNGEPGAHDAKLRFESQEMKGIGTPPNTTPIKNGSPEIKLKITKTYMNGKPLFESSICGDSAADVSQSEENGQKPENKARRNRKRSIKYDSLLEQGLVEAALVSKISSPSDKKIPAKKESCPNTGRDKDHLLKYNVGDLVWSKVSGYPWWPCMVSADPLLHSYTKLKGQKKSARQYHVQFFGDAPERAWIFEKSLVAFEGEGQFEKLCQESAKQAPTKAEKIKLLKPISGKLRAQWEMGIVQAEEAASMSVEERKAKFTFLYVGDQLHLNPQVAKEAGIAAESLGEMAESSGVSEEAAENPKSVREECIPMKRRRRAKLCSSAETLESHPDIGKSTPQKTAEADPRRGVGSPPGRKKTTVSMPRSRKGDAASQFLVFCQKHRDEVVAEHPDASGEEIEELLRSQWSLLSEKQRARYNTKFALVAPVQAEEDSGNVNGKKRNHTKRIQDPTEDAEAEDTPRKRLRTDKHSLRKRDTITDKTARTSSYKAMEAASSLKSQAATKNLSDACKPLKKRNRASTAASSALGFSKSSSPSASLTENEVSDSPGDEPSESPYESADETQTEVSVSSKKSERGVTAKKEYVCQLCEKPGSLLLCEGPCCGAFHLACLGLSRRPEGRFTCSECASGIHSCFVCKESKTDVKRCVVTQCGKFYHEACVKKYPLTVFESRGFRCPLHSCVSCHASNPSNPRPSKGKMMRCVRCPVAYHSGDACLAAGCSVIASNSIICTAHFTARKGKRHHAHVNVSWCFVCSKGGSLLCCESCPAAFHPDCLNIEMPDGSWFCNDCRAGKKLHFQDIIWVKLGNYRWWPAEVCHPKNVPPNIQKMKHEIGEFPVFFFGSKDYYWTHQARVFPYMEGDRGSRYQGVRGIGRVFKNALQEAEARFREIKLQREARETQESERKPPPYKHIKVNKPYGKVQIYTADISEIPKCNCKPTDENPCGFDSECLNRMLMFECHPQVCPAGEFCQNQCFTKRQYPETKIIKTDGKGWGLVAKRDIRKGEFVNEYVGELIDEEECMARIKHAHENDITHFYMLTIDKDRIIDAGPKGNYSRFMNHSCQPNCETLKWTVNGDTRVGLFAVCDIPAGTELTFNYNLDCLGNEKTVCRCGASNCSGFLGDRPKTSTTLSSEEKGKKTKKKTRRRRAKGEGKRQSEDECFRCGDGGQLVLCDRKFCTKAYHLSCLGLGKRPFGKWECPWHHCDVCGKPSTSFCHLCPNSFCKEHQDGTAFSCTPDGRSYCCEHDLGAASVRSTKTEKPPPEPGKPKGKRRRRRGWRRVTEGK
CFTR F508del cor: correctors of CFTR F508del function in bronchial epithelial cells; hit rate 0.36% among 350,000; activity (quench increase), % at 7.58 µM; CFBE cells, YFP halide quenching; stimulated with forskolin plus potentiator P3; % fluorescence drop versus neutral controls; AID 720511;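 active means mean added fluorescence quench of at least 8% versus neutral control, with both replicates also reaching 8%; inconclusive means only one of the mean or replicate conditions met; inactive means mean below 8% and not both replicates reaching 8%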;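 further: cells transiently co-express mutant CFTR-F508del with the halide-sensitive YFP; corrector assay measuring rescue of mutant channel to the surface after 24 h compound exposure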
CASP6 VEID inh: caspase-6 (human) enzyme inhibition. P55212. purified caspase-6, Z-VEID-R110 cleavage fluorescence. inhibition, % at 12.5 µM. hit rate 0.53% among 350,000. AID 686996;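 active means mean inhibition across replicates at least about 35%, with every replicate also reaching that limit, limit read from the data; inconclusive means only one of the two criteria met; inactive means neither criterion met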;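 further: 0% = median of neutral control wells and 100% = no fluorescence left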
* hit, by the source's call; ? = inconclusive; · = no result given; [ ] = another dose, or the depositor's remark. Only some compounds are listed: those with a hit (about 4.1% of all), similar ones and a draw of the others.

SMILES	HIV Env fusion	PglD DTNB	ALR inh	NSD2 HMT inh	CFTR F508del cor	CASP6 VEID inh
O=C(Oc1cc2oc(=O)cc(-c3ccccc3)c2cc1Cl)C1CCCCC1	·	1	98*	-2	·	·
O=C(CNc1cccc(S(=O)(=O)N2CCCC2)c1)Nc1cccc(Br)c1	36	2	3	1	2	44*
Nc1nc(Nc2ccccc2)n[nH]1	13	-1	98*	-3	1	1
COCCNC(=O)C[C@@H]1CC[C@H]2[C@H](COc3ccc(NC(=O)C4CCCC4)cc3C(=O)N2C)O1	14[16.7 µM]	-2	·	·	-2	3
COc1ccccc1N1CCN(C(c2cccs2)C(C)NC(=O)C(=O)N2CCCCC2)CC1 (stereo not given)	-13	1	74	2	-1	-3
Cc1cc(=O)[nH]c(SCC(=O)Nc2ccc(S(N)(=O)=O)cc2)n1	1	·	99*	-1	-1	52*
C/C(=N\Nc1ccccn1)c1ccc2c(c1)OCO2	-59	-7	4	2	1	-1
CC(NCCCOc1cccc2ccccc12)c1ccccc1 (stereo not given)	75*	-4	-13	8	-7	-3
C[C@H]1CN([C@@H](C)CO)C(=O)Cc2cc(NS(=O)(=O)c3ccccc3)ccc2O[C@H]1CN(C)C(=O)Nc1cccc2ccccc12	5[16.7 µM]	-1	·	·	-3	5
CCCNC(=O)N1C[C@H](O)COC[C@H]2O[C@@H](CC(=O)N3CCN(C)CC3)CC[C@@H]21	-2[16.7 µM]	-2	·	·	0	1
C[C@H]1CN([C@@H](C)CO)C(=O)c2cccc(NC(=O)C3CCCCC3)c2O[C@@H]1CN(C)Cc1ccccc1	-18[16.7 µM]	2	·	·	0	2
COC(=O)c1ccc(NC2c3ncccc3C(=O)N2Cc2cccs2)cc1 (stereo not given)	-13	·	-15	-4	·	1
CN(c1ncc(C(F)(F)F)cc1Cl)n1cc(C(N)=O)c2ccccc2c1=O	·	·	-9	110*	·	·
O=C(O)c1cccc(NC(=S)N/N=C/c2cccc(O)c2)c1	38	·	32	-1	-1	0
OCCN1CCN(c2ncnc3sc4c(c23)CCCC4)CC1	14	7	-15	-1	-7	-2
CC1=C(C#N)c2nc(N)c(C#N)c(C)c2/C1=C\c1ccc(OCC(=O)O)c(Cl)c1	-11	·	·	57*	-1	16
CC(Sc1nc2ccccc2c(=O)n1C)C(=O)N(C)C1CCCCC1 (stereo not given)	62*	-6	-8	-4	-1	5
Cc1ccccc1NC(=O)Cc1nc(CCl)cs1	18	·	92*	-1	·	·
Cc1ccc(-c2nc3ncccn3c2Nc2ccccc2C)o1	2	·	98*	3	·	3
C[C@H](CO)N1C[C@H](C)[C@@H](CN(C)C)Oc2cc(C#Cc3cccnc3)ccc2S1(=O)=O	-4[16.7 µM]	0	·	·	0	-10
Cc1ccccc1NC(NC(=O)c1cccnc1)C(Cl)(Cl)Cl (stereo not given)	-7	·	-3	-2	-2	-2
O=c1oc2ccc(Cl)cc2cc1-c1ccccc1	2	·	-40	-1	·	·
CC(=O)Nc1ccc(N=NN2CCOCC2)cc1	6	·	11	-12	1	4
C[C@H](CO)N1C[C@H](C)[C@@H](CN(C)C(=O)c2ccc3c(c2)OCO3)Oc2cc(C#Cc3ccccc3F)ccc2S1(=O)=O	11[16.7 µM]	1	·	·	-2	0
CCOc1ccc(NC(=O)CSc2nc(=O)n(CCCN3CCOCC3)c3c2CCC3)cc1	7	0	97*	3	0	0
SMILES	HIV Env fusion	PglD DTNB	ALR inh	NSD2 HMT inh	CFTR F508del cor	CASP6 VEID inh
CNC[C@H]1OCCCC[C@@H](C)Oc2ccc(NS(=O)(=O)c3ccc(Cl)cc3)cc2C(=O)N([C@@H](C)CO)C[C@H]1C	-22[16.7 µM]	0	·	·	-1	-3
C/C(=N\Nc1nc2ccccc2[nH]1)c1ccc2c(c1)OCO2	-7	8	100*	6	·	3
O=C(O)c1ccc(-n2c(/C=C/c3ccccc3)nc3ccccc3c2=O)cc1	3	-18	99*	0	-2	6
Nc1ccc2c(c1)Cc1cc(Cl)c(Cl)cc1-2	60*	0	·	-2	0	-7
C[C@@H]1CN([C@@H](C)CO)C(=O)c2c(c3ccccc3n2C)-c2ccccc2CO[C@@H]1CN(C)Cc1cccnc1	-7[16.7 µM]	0	·	·	1	-2
C[C@H]1CN([C@@H](C)CO)S(=O)(=O)c2ccc(C#CC3CC3)cc2O[C@@H]1CN(C)Cc1ccc(F)cc1	24[16.7 µM]	7	·	·	0	-1
O=C(CCNS(=O)(=O)c1ccccc1C(F)(F)F)N1CCN(c2ccccc2O)CC1	-70	·	99*	1	-6	0
C[C@H](CO)N1C[C@H](C)[C@H](CN(C)Cc2ccccn2)Oc2ncc(-c3ccccc3)cc2C1=O	-8[16.7 µM]	1	·	·	3	0
COc1ccc(S(=O)(=O)NCCc2nnc3ccc(SCC(=O)Nc4nc(C)cs4)nn23)cc1	-7	·	89*	-2	·	·
Cc1ccc(NC(=O)CSc2nc(NS(=O)(=O)c3ccccc3)cc(=O)[nH]2)cc1	·	2	98*	·	·	·
COc1ccc(-c2cc(C(F)(F)F)c(C#N)c(SCC(=O)Nc3ccc(C)cc3)n2)cc1	·	0	4	·	·	·
Cn1c(CSc2nc3ccccc3s2)nc2ccccc21	-74	3	·	-1	·	·
C[C@H]1CN([C@@H](C)CO)S(=O)(=O)c2ccc(C#CC3CC3)cc2O[C@H]1CN(C)CC1CCOCC1	-12[16.7 µM]	1	·	·	2	1
CN(C)C(=O)c1ccc(NC(=O)c2cccc(S(=O)(=O)N3CCCc4ccccc43)c2)cc1	30	·	98*	0	-1	·
CC(C)=CCNc1ncnc2c1c(C#N)cn2C1OC(CO)C(O)C1O (stereo not given)	58*	·	·	-1	-5	1
C[C@@H]1CN([C@@H](C)CO)C(=O)c2cc(-c3cccc(F)c3)cnc2O[C@@H]1CN(C)Cc1ccccn1	8[16.7 µM]	4	·	·	4	1
CC(C)(C)C(=O)N1CCc2cc(-c3csc(N)n3)ccc21	·	-7	99*	7	·	·
OCCN(CCO)CC(O)CN(c1ccccc1)c1ccccc1 (stereo not given)	8	3	99*	-5	1	1
O=C(C#Cc1ccccc1)Nc1cccc(F)c1	?	2	97*	-2	0	14
COCCn1c(SCC(=O)c2cc(C)n(C)c2C)nc2ccccc2c1=O	8	·	99*	·	-4	2
CCCCCOCC1CC(C/C(C)=N/Nc2nc(-c3ccccc3)cs2)C(=O)O1 (stereo not given)	·	·	96*	4	·	·
O=C(CN1CCOCC1)NN1CC(=O)N(c2ccc(Cl)cc2)CC1=O	-2	·	21	-1	·	4
CCCNC(=O)N[C@H]1CC[C@H](CCn2cc(C3CC3)nn2)O[C@@H]1CO	-8[16.7 µM]	2	·	·	4	6
Cn1nc(C(=O)NNC(=O)CCOc2ccc(C(C)(C)C)cc2)c2ccccc2c1=O	·	1	·	0	10*	3
C[C@H](CO)N1C[C@H](C)[C@@H](CN(C)C(=O)C2CCC2)Oc2ncc(-c3cccc(C#N)c3)cc2C1=O	-30[16.7 µM]	-4	·	·	-1	2
